Hit rate of the full screen: of about 16,000 compounds, about 2,600 (16%) were called active. Roughly 20% stayed inconclusive and do not appear here. Calls come from the whole dose curve; as a rule, active = well fitted curve in the direction sought with a large enough effect; inconclusive = small, poorly fitted or top-dose-only effect, or effect the other way; inactive = no such curve, though single readings can be large or run the other way. Not all results are given here. Some structures have more than one record in an assay (separate samples or runs), and their calls can disagree.
The molecules below were run against Cytochrome P450 2D6 (Homo sapiens) (UniProt P10635) (assay: Cytochrome panel assay with activity outcomes). Settings: recombinant CYP, pro-luciferin dealkylation, luminescence, p450-cyp2d6; series mostly up to 57.1 µM; activity, negative = inhibition: at the top concentration.
Chain of Cytochrome P450 2D6 (Homo sapiens) (P10635 whole entry, looked up): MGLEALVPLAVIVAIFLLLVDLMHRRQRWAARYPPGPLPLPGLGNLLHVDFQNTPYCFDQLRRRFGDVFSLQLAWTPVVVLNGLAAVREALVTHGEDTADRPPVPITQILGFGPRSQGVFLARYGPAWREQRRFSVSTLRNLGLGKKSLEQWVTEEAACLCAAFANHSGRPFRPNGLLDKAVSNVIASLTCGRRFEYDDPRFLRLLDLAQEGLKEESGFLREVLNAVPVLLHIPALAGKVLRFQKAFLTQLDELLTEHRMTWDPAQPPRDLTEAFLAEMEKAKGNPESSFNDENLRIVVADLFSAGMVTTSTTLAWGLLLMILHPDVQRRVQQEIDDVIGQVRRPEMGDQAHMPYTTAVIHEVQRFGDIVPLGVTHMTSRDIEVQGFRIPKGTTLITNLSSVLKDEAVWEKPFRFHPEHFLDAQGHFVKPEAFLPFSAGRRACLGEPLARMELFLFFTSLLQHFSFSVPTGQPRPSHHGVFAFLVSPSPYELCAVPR
% is set by controls: 0 for no effect and ±100 for the full control effect.

Q: With `C[C@@]12CCC(=O)C=C1CC[C@@H]1[C@@H]2[C@H](O)C[C@]2(C)[C@@H]1CC[C@]2(O)C(=O)COC(=O)CCC(=O)O` as the molecule, how does the “activity, negative = inhibition” value read?
A: Its value is 1.71% (inactive).

Q: How did the activity, negative = inhibition turn out when `O=C1C=CC(=Nc2cccc3c(N=C4C=CC(=O)O4)cccc23)O1` was run?
A: The activity, negative = inhibition was 3.55% [at 11.4 µM] (inactive).

Q: `COc1ccc([C@@H]2Sc3ccccc3N(CCN(C)C)C(=O)[C@@H]2OC(C)=O)cc1` was tested. Which “activity, negative = inhibition” value did it give?
A: The value was -0.971% (inactive).

Q: `Cc1cc(C)c2c(=O)[nH]c(SCC(=O)N(C)C)nc2n1` was tested. Which “activity, negative = inhibition” value did it give?
A: The value was 4.04% (inactive).

Q: How did the “activity, negative = inhibition” value turn out when `CCC(=O)N[C@@H]1Cc2ccccc2[C@@H](c2ccccc2)C1` was run?
A: The value was -2.56% (inactive).

Q: How did the “activity, negative = inhibition” value turn out when `Cc1ccccc1NC(=O)Cn1cnc2c1c(=O)n(C)c(=O)n2C` was run?
A: The value was -9.07% (inactive).

Q: With `N#Cc1ccccc1Sc1ccccc1N` as the molecule, how does the “activity, negative = inhibition” value read?
A: Its value is -20% (inactive).

Q: For `Cc1ccccc1C(=O)c1cccn1CC(=O)NCc1ccco1`, which “activity, negative = inhibition” value is on record?
A: Its value is -27.2% (inactive).

Q: With `COc1ccc(-n2c(=O)c(C)nc3cnc(Oc4ccccc4)nc32)cc1` as the molecule, how does the “activity, negative = inhibition” value read?
A: Its value is -18.4% (inactive).

Q: Which AC50 does the source give for `C[C@@H](COc1ccccc1)N(CCCl)Cc1ccccc1` here?
A: The AC50 was 0.158 µM (active).

Q: Which AC50 does the source give for `CCN(Cc1ccccc1)Cc1cccc([N+](=O)[O-])c1` here?
A: Its AC50 is 0.794 µM (active).

Q: Which AC50 does the source give for `CC(C)NC[C@H](O)c1ccc2ccccc2c1` here?
A: The AC50 was 3.16 µM (active) and inactive.

Q: `Brc1ccc(-c2csc(N3CCC(c4ccccc4)C3)n2)cc1` (configuration not stated) was tested. Which AC50 did it give?
A: Its AC50 is “inactive”.

Q: `O=C(COC(=O)c1cccnc1)c1ccc(Cl)c(Cl)c1` was tested. Which AC50 did it give?
A: Its AC50 is 2.51 µM (active).

Q: `N=C(N)SCCSC(=N)N` was tested. Which activity, negative = inhibition did it give?
A: The activity, negative = inhibition was 5.17% [at 11.4 µM] (inactive).

Q: With `CC(NC(=O)Cn1cnc([N+](=O)[O-])n1)c1ccccc1` (configuration not stated) as the molecule, how does the “activity, negative = inhibition” value read?
A: The value was 11% (inactive).

Q: With `CCO/C([O-])=N/c1c[n+](N2CCOCC2)no1` as the molecule, how does the “activity, negative = inhibition” value read?
A: Its value is 11.1% [at 25.6 µM] (inactive).

Q: For `O=c1c(-c2cc(F)cc(F)c2)nc2cncnc2n1C1CC1`, which “activity, negative = inhibition” value is on record?
A: The value was -7.27% (inactive).

Q: For `Nc1nnnn1/N=C\c1ccc(Cl)c([N+](=O)[O-])c1`, which “activity, negative = inhibition” value is on record?
A: Its value is 17% (inactive).

Q: `O=c1c(-c2ccc(F)c(F)c2)nc2cncnc2n1-c1ccccc1` was tested. Which “activity, negative = inhibition” value did it give?
A: Its value is -7.35% (inactive).

Q: How did the “activity, negative = inhibition” value turn out when `COc1cc(-c2nnc(COC(=O)c3c4c(nc5ccccc35)CCCC4)o2)cc(OC)c1OC` was run?
A: Its value is 22.5% (inactive).

Q: For `Cc1cccc(C)c1NC(=O)CS(=O)CC(=O)NCCCc1ccccc1` (configuration not stated), which “activity, negative = inhibition” value is on record?
A: The value was -1.79% (inactive).

Q: `Cc1cnc(CNc2ccnc(-c3c(C)noc3C)n2)cn1` was tested. Which “activity, negative = inhibition” value did it give?
A: Its value is -9.71% (inactive).

Q: Which “activity, negative = inhibition” value does the source give for `O=C(NNC(=O)c1cc2cc3ccccc3nc2s1)c1cccc(C(F)(F)F)c1` here?
A: The value was 5.7% (inactive).

Q: With `CN(CCc1ccc(Cl)c(Cl)c1)C[C@@H](O)COc1ccc(NS(C)(=O)=O)cc1` as the molecule, how does the AC50 read?
A: The AC50 was 25.1 µM (active).

Q: `O=C(N/N=C/c1cccc([N+](=O)[O-])c1)c1cc2c(ccc3ccccc32)o1` was tested. Which “activity, negative = inhibition” value did it give?
A: The value was -9.2% (inactive).

Q: With `O=C(O)[C@H](/C=C\c1ccccc1)c1ccccc1` as the molecule, how does the activity, negative = inhibition read?
A: Its activity, negative = inhibition is -18.1% [at 11.4 µM] (inactive).

Reference: PubChem BioAssay AID1851 (National Center for Advancing Translational Sciences (NCATS), 2009)
